# NPC1 prom act: NPC1 promoter activation | Huh7 NPC1 promoter luciferase reporter, 24 h | AID 485313 | 320,000 compounds, 2.4% hits | Potency, µM (doses to about 9.22 µM), inactives show at the highest dose activation, most hits filed as activators; also: % of control where 0% means no effect; nearly all actives have a fitted effect of over 60% in size
#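 NPC1 promoter–luciferase Huh7 cells; 24 h compound; luminescence.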
# ELG1 genotoxic: genotoxicity induction in ELG1-luciferase HEK293T cells. HEK293T ELG1-luciferase reporter, luminescence, 16 h. Potency, µM (doses to about 46 µM), for the others: at the top dose activity change, positive = activation, usual class: activators. 330,000 compounds, 1.3% hits; also: % of control where 0% means no effect; nearly all actives have a fitted effect of over 60% in size
#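 Reporter readout depends on ELG1 protein level, which increases with genetic stress. After 16 hr compound exposure at 37 °C, luciferase activity was quantified using ONE-Glo.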
# Luc counter: Kinase-Glo luciferase inhibition (counter-screen) | Q27757 | Kinase-Glo luciferase, ATP luminescence, 8 min | Potency, µM (top dose mostly 38.3 µM), for the others: at the top dose activity change, negative = inhibition, most hits filed as inhibitors | 200,000 compounds, 0.28% hits | AID 1379; also: % is scaled to controls: 0 for no effect and ±100 for the full control effect; nearly all actives have a fitted effect of over 60% in size
#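 Luminescence was the read-out, taken after 8-minute incubation at ambient temperature. Luciferase turned over luciferin with 10 uM ATP in imidazole pH 7.2 buffer containing KCl, MgCl2, Tween 20 and BSA.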
# Rab9 promoter act: activates the Rab9 promoter | Huh7 Rab9 promoter-luciferase reporter, luminescence, 24 h | Potency, µM (doses to about 9.22 µM), for the others: top-dose activation, negative = inhibition, hits mostly activators | 320,000 compounds, 2.8% hits | AID 485297; also: % of control where 0% means no effect; nearly all actives have a fitted effect of over 60% in size
#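 Cell-based reporter: Huh7 stable for Rab9 promoter-driven luciferase, plated in reduced-serum medium with 10% FBS at 1500 cells/well, compound-treated 24 h at 37 °C, luminescence read after 10 min reagent.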
# SMN2 splice up: SMN2 splice variant enhancement; 210,000 compounds, 2.8% hits; Potency, µM (titrated, usually from 46.1 µM), inactives show top-dose activity change, positive = activation, usual class: activators; HEK293 SMN2-luciferase splicing reporter, luminescence, 30-36 h; AID 1458; also: % of control where 0% means no effect; nearly all actives have a fitted effect of over 55% in size
#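 HEK293 cells carry an SMN2 minigene-luciferase reporter in which exon 7 inclusion puts luciferase in frame. Cells were seeded at 2000 cells/well, attached for 10-12 hours, then exposed to compounds for 30-36 hours at 37C before ONE-Glo luminescence.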
# FLuc modulator: counter-screen for miR-21 project: firefly luciferase inhibitors or activators. purified FLuc, Km substrates, luminescence inhibition. Potency, µM (highest dose often 57.5 µM), without a hit: at the top dose activity change, negative = inhibition, usual class: inhibitors. 360,000 compounds, 6.9% hits;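 also: plate controls were vehicle for no effect and reference inhibitor for full effect; nearly all actives have a fitted effect of over 55% in size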
# Target sequence (P08659 whole entry, looked up): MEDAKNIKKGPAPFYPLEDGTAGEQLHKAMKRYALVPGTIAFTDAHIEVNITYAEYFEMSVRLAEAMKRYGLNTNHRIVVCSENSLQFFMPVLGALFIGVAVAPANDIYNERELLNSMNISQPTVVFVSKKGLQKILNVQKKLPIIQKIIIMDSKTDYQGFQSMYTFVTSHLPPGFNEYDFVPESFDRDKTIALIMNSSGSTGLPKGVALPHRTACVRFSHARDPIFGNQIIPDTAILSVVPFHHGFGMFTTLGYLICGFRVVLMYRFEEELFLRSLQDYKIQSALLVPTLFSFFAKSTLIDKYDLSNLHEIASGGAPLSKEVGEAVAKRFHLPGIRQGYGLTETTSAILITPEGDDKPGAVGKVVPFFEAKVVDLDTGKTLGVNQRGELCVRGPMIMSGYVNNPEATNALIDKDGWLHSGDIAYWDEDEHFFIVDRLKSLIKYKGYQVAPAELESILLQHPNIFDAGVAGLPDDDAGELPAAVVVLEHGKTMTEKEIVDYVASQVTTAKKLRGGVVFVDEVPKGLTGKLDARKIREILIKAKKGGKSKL
#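 Purified P. pyralis luciferase, 10 nM final, with Km-level 10 uM D-luciferin and 10 uM ATP in 50 mM Tris acetate pH 7.5, 10 mM Mg acetate, 0.01% Tween-20, 0.05% BSA; 6-point qHTS titration about 60 µM downward; luminescence read.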
# Active calls of the source: *; ? = inconclusive; / = no result shown; [ ] = dose if it differs, or a comment. Most compounds without a hit are left out; they make up all but 7.5% or so of the library. Calls follow the shape of the dose curve; as a rule, active = well fitted curve in the direction sought with a large enough effect; inconclusive = small, poorly fitted or top-dose-only effect, or another doubt; inactive = no such curve, though single readings can be large; an effect the other way counts as inactive or inconclusive. Potency is read from the fitted curve at half-maximal effect.
SMILES,NPC1 prom act,ELG1 genotoxic,Luc counter,Rab9 promoter act,SMN2 splice up,FLuc modulator
Cc1ccc(NC(=O)ON=C2CCCC2)cc1,?,21µM*,0%,3.5µM*,?,8.5µM*
Cc1nn(C(=O)c2c([N+](=O)[O-])cnn2C)c(C)c1Cl,-2%,-2%,2%,-3%,1%,-2%
O=C(Nc1ccc2ccccc2n1)Nc1cccs1,26%,5%,/,18%,/,-6%
COc1ccc(-c2cc(C(=O)N3CCCC3)no2)cc1,0.4µM*,2.9µM*,/,0.63µM*,/,1.2µM*
COc1cccc(C(=O)OCC(=O)c2ccc(Br)s2)c1OC,-3%,-3%,/,16%,/,8.5µM*
CC1CCCC(NC(=O)Cn2cc(Br)ccc2=O)C1C (stereo not given),/,1%,/,/,/,/
Cc1ccnc(NC(=O)c2cccc(S(=O)(=O)N3CCOCC3)c2)c1,0%,?,/,13%,/,17µM*
COc1ccc(OCc2ccc(/C=N\NC(=O)c3sccc3C)o2)cc1,?,13%,/,?,/,27µM*
c1csc(-c2nnc(N3CCCCCC3)c3ccccc23)c1,4%,1%,/,10%,/,3µM*
COc1ccccc1NC(=O)c1ccc(NC(=O)C2CC2C)cc1 (stereo not given),/,0%,/,/,/,/
CN1CCN(c2ccccc2NC(=O)c2cc3ccccc3o2)CC1,20%,5%,0%,2%,-11%,?
CC(C)CCNC(=O)CN(C(=O)CCC(=O)Nc1nccs1)c1ccc2c(c1)OCCO2,1%,21µM*,/,2%,/,?
COc1ccccc1Nc1nc(-c2cccc(N3C(=O)c4ccccc4C3=O)c2)cs1,-1%,1%,0%,-4%,6%,6.7µM*
O=C(N=Nc1c(O)[nH]c2ccccc12)c1cc(-c2ccc(F)cc2)n[nH]1,-2%,-3%,1%,-5%,19%,0%
COc1cc(OC)c(NC(=O)n2ncc3cc(Cl)ccc32)cc1Cl,/,/,/,/,/,4%
COc1ccccc1N1C(=O)S/C(=C\c2ccc(C)s2)C1=O,?,?,/,3.5µM*,/,-21%
Cc1ccccc1/C(N)=N/OC(=O)/C=C/c1ccccc1,25%,?,-9%,?,?,?
CCOc1ccc2nc(N(Cc3cccnc3)C(=O)c3ccc4c(c3)OCCO4)sc2c1,/,/,/,/,/,13µM*
O=C(Cc1ccc(Cl)cc1)Nc1ccc(NC(=O)c2ccccc2)cc1,-1%,7%,-3%,3%,1%[1.84 µM],3%
O=C(N/N=C/c1cccc([N+](=O)[O-])c1)c1cc(-c2ccccc2)nc2ccccc12,-3%,5%,-5%,0%,-2%[1.84 µM],2%
CNC(C)C#Cc1c(-c2cc(OC)c(OC)c(OC)c2)noc1C (stereo not given),-4%,9%,/,-1%,/,0%
O=C(NCc1ccccc1)c1cc(-c2ccncc2)nc2ccccc12,0%,-8%,/,5%,/,-18%
CC(=O)c1cccc(NS(=O)(=O)c2c(C)nc3sc(C)cn3c2=O)c1,/,/,/,/,/,-3%
O=C(Oc1ccc2ccccc2c1Br)N1CCCCCC1,0.5µM*,?,-12%,0.63µM*,11µM*,1.3µM*
Cc1nc2ccc(S(=O)(=O)N(CC(=O)Nc3cccc(F)c3)Cc3ccccc3)cc2s1,/,/,/,/,/,-10%
SMILES,NPC1 prom act,ELG1 genotoxic,Luc counter,Rab9 promoter act,SMN2 splice up,FLuc modulator
CCC(=O)N1CCN(c2ccc(NC(=O)c3ccc([N+](=O)[O-])o3)cc2)CC1,-6%,1%,-2%,4%,8%,0%
CC(C)c1cc(C(=O)Nc2cccc(Cl)c2)no1,0.89µM*,?,-26%,0.89µM*,11µM*,0.95µM*
Cc1cccc(C)c1OCc1nc2ccccc2c(=O)n1/N=C/c1c[nH]c2ccccc12,1%,-13%,/,-1%,/,-1%
COc1ccccc1N1CCN(C(=O)/C=C/c2ccccc2)CC1,8%,2%,3%,-1%,12%,1%
CCOc1ccc(CC(=O)Nc2nnc3n2CCS3)cc1,/,/,/,/,/,0%
FC(F)(F)c1cnc(-c2cnc(-c3ccncc3)nc2)c(Cl)c1,?,2%,2%,3.2µM*,24%,?
COc1ccc2c(c1)CC/C(=C/c1cc(OC)c(OC)c(OC)c1)C2=O,4%,-12%,3%,1%,-58%,-16%
CCn1c(SCC(=O)c2cc(C)n(CC3CCCO3)c2C)nc2ccccc21 (stereo not given),25%,6%,1%,?,-7%,27µM*
COc1ccccc1N=CC=C1OC(C)(C)C(C)(C)O1,-8%,2%,13%,-1%,10%,-1%
Clc1ccc(-c2ccc(CNCc3ccccn3)o2)cc1,?,4%,/,24%,/,15µM*
O=C(/C=C/c1ccc(O)c([N+](=O)[O-])c1)c1ccc2ccccc2c1,22%,0%,/,2%,/,7.6µM*
COc1ccc(CNC(=O)C2CCN(S(=O)(=O)c3ccccc3)CC2)cc1,1%,-6%,/,-1%,/,0%
COc1ccc(C)cc1-n1cnc2cc(C(=O)NC3CCCCCC3)ccc21,/,/,/,/,/,-6%
COc1cc(/C=C/C(=O)c2ccc(NS(=O)(=O)c3ccc(C)cc3)cc2)cc(OC)c1O,-4%,-9%,-2%,-5%,-100%,-3%
COC(=O)c1ccc(/C=C/C(=O)c2cccc(OC)c2)cc1,?,?,-9%,?,20%,9.5µM*
Cc1nnc(SC(C)C(=O)Nc2ccc3c(c2)OCCO3)s1 (stereo not given),1%,5%,2%,-2%,22%,?
CC12CCC(C(=O)Nc3nc4ccc(Br)cc4s3)(OC1=O)C2(C)C (stereo not given),?,14%,0%,?,?,19µM*
O=C(C1CCC(Cn2c(=O)c3sccc3n(Cc3cccc(F)c3)c2=O)CC1)N1CCCCC1 (stereo not given),/,/,/,/,/,-12%
O=C(Nc1ccccc1F)Nc1ccc([N+](=O)[O-])cc1Cl,?,4%,/,4µM*,/,?
CCN1C(=O)/C(=C\C=C2/C=CC=CN2CC)SC1=S,1.6µM*,21µM*,?,1.4µM*,5.6µM*,3.8µM*
O=C(Nc1nc2c(s1)COc1ccccc1-2)c1cccs1,16%,0%,0%,10%,-18%,13µM*
COc1ccccc1N1CCN(c2csc3ccccc3c2=O)CC1,/,/,/,/,/,11µM*
O=C(N/N=C/c1ccc2c(c1)OCO2)c1cc(-c2ccncc2)nc2ccccc12,-19%,4%,-11%,-22%,-26%,12µM*

# From PubChem BioAssay
